Measurements from PubChem BioAssay (NCATS).
Calls of active or inactive are those of the source. The rule behind the calls is not given here.

The compounds below were run on HIV-1 nucleocapsid protein NCp7 (binding to TG oligonucleotide) (assay: HIV Nucleocapsid (AID 346;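 note: potency is for inhibitors that block NC binding and lower polarization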)). Details: HIV-1 NC / fluorescein-TGTGTGTG probe, fluorescence polarization.
How it was run: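 Reagents dispensed (10 nM TG4xF, 100 nM HIV-1 NC), plates spun, compounds pin-transferred, then incubated 1 hr at room temperature before FP imaging. Buffer: Hepes pH 7.5, 250mM NaCl, 1uM ZnCl2, 100 uM TCEP, 5 mM 2-mercaptoethanol.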
Potency is the fitted concentration of half-maximal effect.

Compound	Potency
COc1cccc(-c2ccc3ncnc(NCCc4c[nH]c5ccc(OC)cc45)c3c2)c1	> 20 µM (inactive)
COc1cccc(Cn2c(=O)cnc3cnc(N4CCOCC4)nc32)c1	> 20 µM (inactive)
CC(C)CN1CCCC2(CCN(S(=O)(=O)c3ccccc3)CC2)C1	> 20 µM (inactive)
COc1ccc(-n2c(=O)c(C)nc3cnc(Oc4ccccc4)nc32)cc1	> 20 µM (inactive)
CN(Cc1ccco1)c1ccnc(-c2ccoc2)n1	> 20 µM (inactive)
CS(=O)(=O)N1CCC2(CCCN(C(=O)Nc3cccc(C#N)c3)C2)CC1	> 20 µM (inactive)
Cc1cccc(CNc2ccnc(-c3ccc(C(=O)N(C)C)cc3)n2)c1	> 20 µM (inactive)
CN(C)c1ncnc2ccc(-c3cccnc3)cc12	> 20 µM (inactive)
N#Cc1ccccc1-c1nc(NCCN2CCOCC2)c2ccccc2n1	> 20 µM (inactive)
c1ccc(CNc2ncnc3ccc(-c4ccoc4)cc23)cc1	> 20 µM (inactive)
CC(C)CN1CC[C@@]2(CCCN(C(=O)c3cnccn3)C2)C1	> 4 µM (inactive)
Cc1nc2cncnc2n(C2CC2)c1=O	> 20 µM (inactive)
COc1ccc(-n2c(=O)c(-c3ccc(F)c(F)c3)nc3cncnc32)cc1	> 4 µM (inactive)
CN(Cc1ccco1)c1cc(-c2cccnc2)ncn1	> 20 µM (inactive)
CN(C)c1ccc(-c2ccc3ncnc(N4CCNCC4)c3c2)cc1	> 20 µM (inactive)
O=c1c(CCc2ccccc2)nc2cnc(N3CCNCC3)nc2n1Cc1ccc(F)cc1	> 20 µM (inactive)
COc1ccc(NC(=O)N2CC[C@@]3(CCCNC3)C2)cc1	> 20 µM (inactive)
COc1ncc2nc(-c3ccc(Cl)cc3)c(=O)n(-c3ccccc3)c2n1	> 20 µM (inactive)
COc1ccc2[nH]cc(CCNc3ccnc(-c4ccc(N(C)C)cc4)n3)c2c1	> 20 µM (inactive)
CCNc1ncc2nc(CCc3ccccc3)c(=O)n(C)c2n1	> 20 µM (inactive)

Compound	Potency
NCCn1c(=O)c(CCc2ccccc2)nc2cncnc21	> 20 µM (inactive)
CC(C)CN1CCC2(CC1)CCN(C(=O)c1cc(C(F)(F)F)cc(C(F)(F)F)c1)CC2	> 20 µM (inactive)
CN(C)Cc1ccccc1-c1cc(NCc2cccs2)ncn1	> 20 µM (inactive)
COc1ccc(C(=O)N2CCC3(CC2)CN(C(=O)NC(C)C)C3)cc1	> 20 µM (inactive)
COC(=O)N1CCC2(CCN(C(=O)Nc3cccc(F)c3)CC2)CC1	> 20 µM (inactive)
COCC(=O)N1CCC[C@@]2(CCN(Cc3nccs3)C2)C1	> 20 µM (inactive)
COc1ccccc1-c1nccc(NCc2ccccc2)n1	> 20 µM (inactive)
Cc1nc2cnc(Nc3ccccc3)nc2n(C)c1=O	> 4 µM (inactive)
CN(C)Cc1ccccc1-c1nccc(Nc2ccc(F)cc2)n1	> 20 µM (inactive)
O=S(=O)(c1ccccc1)N1CCC2(CCCN(c3ccccn3)C2)CC1	> 4 µM (inactive)
CNc1cc(-c2ccccc2C(F)(F)F)ncn1	> 20 µM (inactive)
COc1ccccc1CNc1cc(-c2ccc(C(=O)N(C)C)cc2)ncn1	> 20 µM (inactive)
COc1cccc(Nc2ncc3ncc(=O)n(C)c3n2)c1	> 20 µM (inactive)
CN(C)c1ncc2nc(-c3cc(F)cc(F)c3)c(=O)n(CCC#N)c2n1	> 20 µM (inactive)
c1ccc2c(NCCN3CCOCC3)nc(-c3ccoc3)nc2c1	> 20 µM (inactive)
CC(=O)N1CCC[C@@]2(CCN(Cc3cc(C(F)(F)F)cc(C(F)(F)F)c3)C2)C1	> 20 µM (inactive)
O=c1c(-c2ccccc2)nc2cnc(N3CCNCC3)nc2n1Cc1ccc(F)cc1	> 20 µM (inactive)
CNc1nc(-c2ccccc2OC)nc2ccccc12	> 20 µM (inactive)
c1ccc(Nc2ncnc3ccc(-c4cccnc4)cc23)cc1	> 20 µM (inactive)
CS(=O)(=O)Nc1cccc(-c2nc(NCc3ccccc3)c3ccccc3n2)c1	> 20 µM (inactive)
